# Laboratory results published in PubChem BioAssay.
# Calls of active or inactive are those of the source.
# Key:
# [1] = binders of probe aFSTL3 on microarray, primary screen, stem cell growth factor project, biochemical, small-molecule microarray, fluorescence 635/667 (AID 1064); details: higher = more signal;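 note: measures binding of the biotinylated anti-FSTL3 antibody to printed compounds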
# [2] = binders from COS7 lysate, DM2A8 probe, primary screen, torsin A project, cell lysate, small-molecule microarray, fluorescence 635/667 (AID 1065); details: higher = more signal, COS7 lysate expressing mutant human TOR1A
# [3] = binders of probe aFGF2 on microarray, primary screen, stem cell growth factor project, biochemical, small-molecule microarray, fluorescence 635/667 (AID 1067); details: higher = more signal;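 note: measures binding of biotinylated aFGF2 protein to printed compounds on slides; z-score merges feature fluorescence and signal-to-noise across triplicate slides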
# [4] = binders of probe aFGF10 on microarray, primary screen, stem cell growth factor project, biochemical, small-molecule microarray, fluorescence 635/667 (AID 1071); details: higher = more signal;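 note: score merges 667 nm spot intensity and signal to noise from triplicate slides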
# [5] = molecular target: Neurogenic locus notch homolog protein 2 (Homo sapiens) (UniProt Q04721); test: Notch2 binders on small-molecule microarrays, primary screen, biochemical, small-molecule microarray, 635 nm fluorescence, stem cell growth factors (AID 1073); details: Notch2 binding, higher = more signal
# Neurogenic locus notch homolog protein 2 (Homo sapiens), sequence (Q04721 whole entry, looked up, canonical isoform): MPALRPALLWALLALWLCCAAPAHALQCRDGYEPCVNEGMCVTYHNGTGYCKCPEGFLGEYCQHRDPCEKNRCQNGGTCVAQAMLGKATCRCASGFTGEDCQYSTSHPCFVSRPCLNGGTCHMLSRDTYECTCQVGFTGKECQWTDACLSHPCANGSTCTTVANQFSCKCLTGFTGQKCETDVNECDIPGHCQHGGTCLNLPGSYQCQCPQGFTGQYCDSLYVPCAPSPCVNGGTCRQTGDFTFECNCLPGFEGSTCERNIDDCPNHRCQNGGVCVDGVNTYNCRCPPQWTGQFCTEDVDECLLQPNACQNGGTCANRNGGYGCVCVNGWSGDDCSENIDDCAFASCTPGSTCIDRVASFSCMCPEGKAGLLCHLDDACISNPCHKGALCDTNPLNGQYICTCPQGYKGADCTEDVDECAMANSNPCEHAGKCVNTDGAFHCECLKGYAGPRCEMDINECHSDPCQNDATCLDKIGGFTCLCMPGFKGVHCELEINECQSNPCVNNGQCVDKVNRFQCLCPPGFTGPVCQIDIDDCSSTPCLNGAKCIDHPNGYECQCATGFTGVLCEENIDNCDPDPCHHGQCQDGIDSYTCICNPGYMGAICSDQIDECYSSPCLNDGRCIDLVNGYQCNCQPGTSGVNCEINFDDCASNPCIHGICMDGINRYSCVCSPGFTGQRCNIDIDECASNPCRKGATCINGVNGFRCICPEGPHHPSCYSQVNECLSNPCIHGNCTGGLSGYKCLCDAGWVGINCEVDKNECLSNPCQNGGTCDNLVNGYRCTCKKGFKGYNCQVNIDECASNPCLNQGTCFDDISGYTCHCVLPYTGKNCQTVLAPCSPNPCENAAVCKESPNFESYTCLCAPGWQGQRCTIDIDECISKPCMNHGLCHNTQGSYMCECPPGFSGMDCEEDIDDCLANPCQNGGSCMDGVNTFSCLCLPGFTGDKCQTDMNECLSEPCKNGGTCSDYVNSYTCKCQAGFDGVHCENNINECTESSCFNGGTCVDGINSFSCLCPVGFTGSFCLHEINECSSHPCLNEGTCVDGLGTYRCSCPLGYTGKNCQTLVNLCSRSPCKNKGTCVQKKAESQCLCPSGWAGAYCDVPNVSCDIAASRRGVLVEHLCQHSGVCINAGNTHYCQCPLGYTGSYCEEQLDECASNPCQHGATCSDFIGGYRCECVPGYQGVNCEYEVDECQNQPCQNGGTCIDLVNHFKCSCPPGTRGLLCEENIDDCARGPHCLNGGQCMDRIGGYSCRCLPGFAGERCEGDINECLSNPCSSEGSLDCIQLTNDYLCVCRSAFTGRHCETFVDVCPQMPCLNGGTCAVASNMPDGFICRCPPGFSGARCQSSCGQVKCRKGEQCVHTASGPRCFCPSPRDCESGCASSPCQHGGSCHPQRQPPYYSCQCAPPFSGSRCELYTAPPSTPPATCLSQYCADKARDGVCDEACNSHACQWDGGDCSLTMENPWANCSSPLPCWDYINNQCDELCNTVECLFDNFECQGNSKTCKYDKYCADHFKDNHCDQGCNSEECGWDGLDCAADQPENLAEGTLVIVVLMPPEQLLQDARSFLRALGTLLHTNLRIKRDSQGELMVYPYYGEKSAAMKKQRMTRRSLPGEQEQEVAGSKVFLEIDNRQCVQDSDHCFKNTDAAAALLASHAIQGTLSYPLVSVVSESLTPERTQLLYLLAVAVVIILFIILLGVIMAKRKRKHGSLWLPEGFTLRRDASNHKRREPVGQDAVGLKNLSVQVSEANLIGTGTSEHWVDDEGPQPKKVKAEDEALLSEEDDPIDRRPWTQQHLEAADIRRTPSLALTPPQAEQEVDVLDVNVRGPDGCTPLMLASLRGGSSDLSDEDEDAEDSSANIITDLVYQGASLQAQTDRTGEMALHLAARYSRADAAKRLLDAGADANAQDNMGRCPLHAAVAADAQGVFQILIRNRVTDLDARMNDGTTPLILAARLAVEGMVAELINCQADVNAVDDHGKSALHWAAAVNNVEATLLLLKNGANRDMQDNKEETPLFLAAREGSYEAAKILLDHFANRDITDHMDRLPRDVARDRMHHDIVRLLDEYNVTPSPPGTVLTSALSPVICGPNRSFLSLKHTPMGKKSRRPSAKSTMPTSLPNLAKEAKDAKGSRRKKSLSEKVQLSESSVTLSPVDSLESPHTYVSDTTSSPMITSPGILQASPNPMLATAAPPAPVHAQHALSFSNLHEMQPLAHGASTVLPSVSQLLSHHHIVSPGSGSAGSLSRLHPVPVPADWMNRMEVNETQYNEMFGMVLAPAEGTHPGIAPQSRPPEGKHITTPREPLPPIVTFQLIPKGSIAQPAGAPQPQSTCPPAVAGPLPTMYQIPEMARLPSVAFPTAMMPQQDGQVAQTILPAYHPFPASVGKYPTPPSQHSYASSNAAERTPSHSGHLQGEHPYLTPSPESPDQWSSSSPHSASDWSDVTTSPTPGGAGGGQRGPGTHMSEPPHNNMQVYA
# [6] = molecular target: Pro-neuregulin-1, membrane-bound isoform (Homo sapiens) (UniProt Q02297); test: NRG1 binders on small-molecule microarrays, primary screen, psychiatric disease protein project, biochemical, small-molecule microarray, fluorescence 635/667 (AID 1075); details: NRG1 binding, 635 nm fluorescence, higher = more signal;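 note: score combines 667 nm spot fluorescence with signal to noise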
# Pro-neuregulin-1, membrane-bound isoform (Homo sapiens), sequence (Q02297 whole entry, looked up, the tested form may be a part, canonical isoform): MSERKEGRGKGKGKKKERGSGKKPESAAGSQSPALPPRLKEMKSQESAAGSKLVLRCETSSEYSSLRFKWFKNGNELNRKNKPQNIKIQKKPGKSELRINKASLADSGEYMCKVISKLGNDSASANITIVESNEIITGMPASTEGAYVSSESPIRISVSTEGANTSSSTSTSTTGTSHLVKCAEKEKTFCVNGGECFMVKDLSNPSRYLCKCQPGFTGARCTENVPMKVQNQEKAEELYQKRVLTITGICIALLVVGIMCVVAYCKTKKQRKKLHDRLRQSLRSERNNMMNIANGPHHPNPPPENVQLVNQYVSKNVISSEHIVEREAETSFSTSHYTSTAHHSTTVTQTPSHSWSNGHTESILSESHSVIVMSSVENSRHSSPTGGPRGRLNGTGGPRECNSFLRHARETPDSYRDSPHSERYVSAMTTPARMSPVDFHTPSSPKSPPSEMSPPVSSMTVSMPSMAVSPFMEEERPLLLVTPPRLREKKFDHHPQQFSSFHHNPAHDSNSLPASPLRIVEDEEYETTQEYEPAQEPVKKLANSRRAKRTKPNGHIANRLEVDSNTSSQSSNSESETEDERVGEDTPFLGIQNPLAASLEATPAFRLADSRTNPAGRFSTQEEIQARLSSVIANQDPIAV
# [7] = test system: Neuregulin-1 EGF-like domain; test: binders of neuregulin-1 EGF-like domain, primary screen, biochemical, small-molecule microarray, 635 nm fluorescence (AID 1081); details: small-molecule microarray binding, higher = more signal;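 note: binding of the protein to compounds printed on small-molecule microarray slides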
# [8] = FRG1 promoter luciferase signal modulators, primary screen, FRG1 inhibition for FSHD, cell-based, C2C12 myotubes, firefly/Renilla luciferase, luminescence (AID 1084); details: higher = more signal, called active from +8 up or from −8 down
# [9] = binders of probe aFST on microarray, primary screen, stem cell growth factor project, biochemical, small-molecule microarray, fluorescence 635/667 (AID 1086); details: higher = more signal;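 note: score merges 667 nm fluorescence with signal-to-noise of each printed compound spot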
# [10] = binders of probe aHhip on microarray, primary screen, stem cell growth factor project, biochemical, small-molecule microarray, fluorescence 635/667 (AID 1087); details: higher = more signal;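 note: score merges spot fluorescence at 667nm with spot signal to noise ratio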
Compound,composite z-score [1],composite z-score [2],composite z-score [3],composite z-score [4],composite z-score [5],composite z-score [6],composite z-score [7],z-score [8],composite z-score [9],composite z-score [10]
O=C1C2C=CC(C(O)c3ccc([N+](=O)[O-])cc3)N(Nc3ccc([N+](=O)[O-])cc3)C2C(=O)N1c1ccccc1 (stereo not given),0.25,-0.0145,0.154,1.13,1.63,1.55,1.17,-0.164 (inactive),1.02,0.178
O=C1[C@H]2[C@H]3[C@H](O)[C@H](O)CC(=NOC[C@@H](O)COCc4ccco4)[C@H]3CC[C@H]2C(=O)N1Cc1ccc2c(c1)OCO2,-0.707,1.73,-0.204,-0.143,-0.282,-0.621,0.561,0.316 (inactive),-0.3,-0.44
CC(C)[C@@H](OCc1ccccc1)[C@H](C)C=NO[C@H](C)c1cn([C@H](CO)Cc2ccccc2)nn1,-0.479,0.227,-0.228,0.616,0.397,-0.154,0.658,-0.757 (inactive),0.344,-0.409
CC(CCN1CCCCc2nc(C)c(C)cc21)=NOC(C)CN1CCCc2nc(C)c(C)cc21 (stereo not given),0.0516,0.471,0.196,0.943,1.52,1.35,1.06,1.28 (inactive),1.24,0.82
CCOC(=O)[C@H](Cc1ccccc1)NC(=O)CCC1CC(OC(=O)NCc2ccc3c(c2)OCO3)CC2(CCCC(COC(=O)NCc3ccccc3)O2)O1 (stereo not given in full),-0.0824,0.204,-0.0103,0.697,0.808,0.317,0.718,1.54 (inactive),0.393,0.0505
CCN1C(=O)[C@H]2[C@H]3[C@H](O)[C@H](O)CC(=NOC[C@@H](C)[C@H](OCc4ccccc4)C(C)C)[C@@H]3CC[C@H]2C1=O,-0.468,1.28,-0.128,0.523,0.399,1.24,0.221,0.199 (inactive),0.0662,-0.169
CN1C(=O)C2C=CC(C(O)C(c3ccccc3)c3ccccc3)N(NC(=O)OC(C)(C)C)C2C1=O (stereo not given),1.16,0.868,0.448,1.09,1.73,1.99,1.22,0.745 (inactive),1.79,-0.116
O=C1[C@H]2[C@H]3[C@H](O)[C@H](O)CC(=NO[C@@H]4O[C@H](CO)[C@@H](O)[C@H](O)[C@H]4O)[C@@H]3CC[C@H]2C(=O)N1Cc1ccc2c(c1)OCO2,-0.401,-0.271,-0.166,0.112,0.737,0.542,0.974,0.118 (inactive),0.181,-0.201
CC(C)=CCCC(C)=CCON=C1[C@H]2CCn3c(=O)n(Cc4cc5c(cc4Cl)OCO5)c(=O)n3[C@H]2[C@H](O)[C@@H]2O[C@H]12,-0.405,1.2,-0.0481,0.262,0.405,0.0535,0.177,0.752 (inactive),0.661,-0.328
CCOC(=O)[C@H](Cc1ccccc1)NC(=O)CCC1CC(OC(=O)NCc2ccc3c(c2)OCO3)CC2(CCCC(COC(=O)NCc3cccc(C(F)(F)F)c3)O2)O1 (stereo not given in full),-0.353,0.226,-0.0985,0.0907,0.981,0.0527,0.481,-0.0878 (inactive),0.348,-0.0645
C#C[C@@H]1Oc2ccccc2S(=O)(=O)N2CCC[C@H]12,-0.311,0.143,-0.114,0.0728,0.133,-0.206,-0.113,-0.587 (inactive),0.214,-0.0596
C=C(CCCC)C(=O)CC[C@@H](OC(C)=O)c1cccc(OCCO)c1,-0.168,-0.371,-0.152,-0.565,-0.46,0.25,1.36,-3.56 (inactive),-0.507,-0.0994
COc1ccc([Si](C)(C)[C@@H]2[C@@H](CC(=O)N3CCC[C@H]3CO)O[C@]3(C(=O)N(Cc4cccc(N5CCC5=O)c4)c4ccccc43)[C@H]2C)cc1,-0.0723,0.461,-0.0715,0.45,0.322,1.51,1.14,-0.548 (inactive),-0.187,0.107
COc1cccc([C@H]2Oc3ccc(OC)cc3C(=NOC(C)CN3CCCc4nc(C)c(C)cc43)[C@@H]2O)c1 (stereo not given in full),-0.437,0.15,-0.0316,0.32,0.687,0.146,0.541,2.49 (inactive),-0.055,0.154
CCOC(=O)CCN1C(=O)[C@H]2[C@H]3[C@H](O)[C@H](O)CC(=NOC[C@@H](O)COCc4ccco4)[C@H]3CC[C@H]2C1=O,-0.528,-0.0277,-0.0996,0.483,0.722,0.035,0.148,0.122 (inactive),0.132,0.28
CCCCCN1CC=CC23O[C@@H]4C=CCOC(=O)[C@@H]4[C@H]2C(=O)N(C(CO)C(C)C)[C@@H]3C1=O (stereo not given in full),0.232,-1.58,-0.141,-0.495,-1.15,-0.694,0.657,-0.0073 (inactive),-0.357,-0.15
CC(C)CN1CCc2nc(-c3ccccc3)c3c(c2CC1)CO[C@@H](C)C3,0.0816,0.252,-0.0594,0.309,0.834,-0.117,0.132,-0.867 (inactive),0.594,0.394

Compound,composite z-score [1],composite z-score [2],composite z-score [3],composite z-score [4],composite z-score [5],composite z-score [6],composite z-score [7],z-score [8],composite z-score [9],composite z-score [10]
O=C1[C@H]2[C@H]3[C@H](O)[C@H](O)CC(=NO[C@@H]4O[C@H](CO)[C@@H](O)[C@H](O)[C@H]4O)[C@H]3CC[C@H]2C(=O)N1C1CCCCC1,-0.332,1.49,-0.0659,-0.0948,0.028,-0.197,0.995,-0.225 (inactive),0.276,0.841
CCCNC(=O)[C@@H]1c2ccccc2C(=O)N(Cc2ccccc2Cl)[C@H]1c1ccc(CO)cc1,0.198,0.274,0.0336,0.633,1.17,0.963,1.21,-1.18 (inactive),0.703,-0.216
CCCC[C@@H](O)C1=C(C)C[C@H]2C(=O)N(Cc3ccccc3)C(=O)[C@H]2[C@H]1CO,-0.531,0.709,-0.0564,0.185,-0.0286,0.0467,-0.322,0.778 (inactive),-0.0982,-0.0237
O=C1CCCC2OC12C(O)CCc1ccccc1 (stereo not given),-0.555,0.475,-0.166,0.411,0.455,-0.333,-0.251,0.42 (inactive),-0.0128,-0.226
CC(CCN1CCc2nc(-c3ccccc3)c(-c3ccccc3)cc2C1)=NO[C@H](C)c1cn([C@@H]2COC[C@H]2O)nn1,-0.388,1.4,-0.0867,0.259,0.295,0.646,1.03,-0.203 (inactive),0.133,-0.0237
O[C@@H](Cc1ccccc1)[C@H]1C2C=CCCC(c3ccccc3)=C2CN1Cc1cccc(Cl)c1 (stereo not given in full),-0.39,0.507,-0.015,0.271,0.799,1.08,1.07,-2.31 (inactive),0.26,-0.0047
CCCC=C(CCC)[C@@H](NC(=O)c1ccc(-c2ccccc2)cc1)c1ccc(C(=O)OC)cc1,0.0763,-0.719,0.0827,0.0375,1.51,0.746,0.824,0.348 (inactive),0.801,1.81
CN(C)CCCNC(=O)[C@@H]1c2ccccc2C(=O)N(Cc2ccccc2)[C@H]1c1ccc(CO)cc1,0.532,-0.338,0.311,-0.343,-1.08,-0.0367,0.571,-1.01 (inactive),0.178,-0.363
CC(C)(C)N1CC=CC23O[C@@H]4C=CCCOC(=O)C4[C@H]2C(=O)N(CCCCCO)[C@@H]3C1=O (stereo not given in full),-0.0873,1.48,-0.183,0.448,0.366,-0.0196,1.28,-0.85 (inactive),-0.443,0.0156
CC(C)(C)N1C(=O)[C@H]2[C@H]3[C@H](O)[C@H](O)CC(=NO[C@@H]4O[C@H](CO)[C@@H](O)[C@H](O)[C@H]4O)[C@@H]3CC[C@H]2C1=O,-0.549,-0.151,-0.0854,0.705,0.572,0.722,1.08,0.677 (inactive),0.135,-0.0994
CO[C@H]1COC(=O)[C@@H]2CCCN2C(=O)CC=C[C@@H](C)[C@H](OC)COC(=O)CC=C[C@@H]1C,-0.57,1.62,-0.163,-0.0218,-0.256,-0.796,0.659,-1.1 (inactive),0.152,0.176
COc1ccc(O[C@H]2C=C[C@@H](c3ccccc3)O[C@@H]2CON=C[C@@H](C)[C@H](OCc2ccccc2)C(C)C)cc1,-0.397,-0.249,-0.168,-0.773,-0.936,-0.744,-0.921,-1.01 (inactive),-0.623,-0.602
CC(CCC(=O)OC[C@H]1O[C@H](C#Cc2ccccc2)C=C[C@@H]1Oc1ccc(C)cc1)=NOC[C@@H](O)COCc1ccco1,0.348,-2.21,0.0388,-3.02,-2.5,-0.837,-0.295,-0.948 (inactive),-1.94,-0.389
C=CC[C@@H]1C=C[C@H](ON=C(C)CCN2CCc3nc(CC)c(CC)cc3C2)[C@@H](CO)O1,0.332,1.43,-0.0593,-0.21,0.0383,-0.21,0.987,2.55 (inactive),0.553,-0.123
CCN(CC)c1ccc(N2CC=CC34O[C@@H]5/C=C\CCC(C)OC(=O)C5[C@H]3C(=O)N(CCCO)[C@@H]4C2=O)cc1 (stereo not given in full),0.678,0.215,-0.0766,0.408,-0.659,0.63,1.58,0.957 (inactive),-0.444,-0.0237
COc1ccc(O[C@H]2C=C[C@@H](c3ccccc3)O[C@@H]2COC(=O)CCC(C)=NOC(C)CN2CCCCc3nc(C)c(C)cc32)cc1 (stereo not given in full),0.614,-0.017,-0.164,-0.102,-0.763,-0.0663,0.106,0.766 (inactive),-0.62,-0.226
